# High-throughput results (PubChem)
# GPR151 activ: activators of human GPR151, primary screen, cell-based, PathHunter beta-arrestin, luminescence | G-protein coupled receptor 151 (Homo sapiens), Q8TDV0 | PathHunter beta-arrestin GPR151 cells | activation, % at 11.2 µM | hit rate 1% among 650,000 | AID 1508602, 2020; in the data active = activation above about 4.9%;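 note: 0% = median of compound wells and 100% = cells with positive control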
# FBW7 activator: FBW7 E3 ligase activators, primary screen, biochemical, AlphaScreen, human. F-box/WD repeat-containing protein 7 (Homo sapiens), Q969H0. AlphaScreen FBW7–phospho-cyclin E peptide binding, activator screen. normalized activity (activation), % at 26.1 µM. hit rate 0.13% among 650,000. AID 1259310, 2017; in the data active = normalized activity above about 1.9%;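 note: purified mutant Fbw7 with reduced substrate affinity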
# MITF primary: MITF inhibitors, primary screen, biochemical, AlphaScreen, human. Microphthalmia-associated transcription factor (Homo sapiens), O75030. AlphaScreen MITF homodimerization, bead proximity signal. inhibition, % at 2.6 µM. hit rate 0.91% among 650,000. AID 1259374, 2018; in the data active = inhibition above about 50%;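 note: 0% = vehicle wells with protein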
# Target sequence (O75030 whole entry, looked up): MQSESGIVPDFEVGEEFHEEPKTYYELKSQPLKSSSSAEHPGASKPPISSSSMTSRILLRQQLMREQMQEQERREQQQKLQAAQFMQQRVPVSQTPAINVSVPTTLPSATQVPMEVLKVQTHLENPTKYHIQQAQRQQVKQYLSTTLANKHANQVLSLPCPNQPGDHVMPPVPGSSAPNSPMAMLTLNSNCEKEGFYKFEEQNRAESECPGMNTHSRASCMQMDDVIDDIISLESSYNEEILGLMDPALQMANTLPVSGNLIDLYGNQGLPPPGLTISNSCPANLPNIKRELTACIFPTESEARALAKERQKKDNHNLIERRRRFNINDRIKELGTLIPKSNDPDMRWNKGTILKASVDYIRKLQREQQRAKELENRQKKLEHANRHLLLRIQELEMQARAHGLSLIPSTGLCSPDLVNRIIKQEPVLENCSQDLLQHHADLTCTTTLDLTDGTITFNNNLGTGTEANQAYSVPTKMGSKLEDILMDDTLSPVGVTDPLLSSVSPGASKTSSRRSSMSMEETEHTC
# TEAD-YAP block: TEAD-YAP interaction inhibition, primary screen, TEAD-YAP interaction inhibitor project, luminescence, HEK-TIYL cells. TEAD-Gal4/YAP UAS-luciferase luminescence. inhibition, % at 9.12 µM. hit rate 1.4% among 640,000; in the data active = inhibition above about 32%;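 note: 0% = median of test compound wells and 100% = reference inhibitor wells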
# Numbers without * were called inactive. The list is not random: actives were taken first. Their share in the collection is about 3.5%.
SMILES,GPR151 activ,FBW7 activator,MITF primary,TEAD-YAP block
CCCCc1ccc(NC(=O)c2ccccc2)cc1,-6,0,10,-12
O=C(Nc1ccc(F)cc1)c1ccc2c(c1)OCCO2,-7,0,-1,59*
Cc1ccc(S(=O)(=O)N2CCN(c3ccc(C(N)=O)cc3[N+](=O)[O-])CC2)cc1,4,0,-1,37*
c1ccc(COc2ccc(OCCn3cncn3)cc2)cc1,-1,0,2,-17
CCN(CC)S(=O)(=O)c1ccc(N2CCN(c3ccccc3OC)CC2)c(N)c1,1,0,4,33*
COc1cc(C(=O)Oc2ccc3c(=O)c(Oc4cc(C)cc(C)c4)coc3c2)cc(OC)c1OC,1,0,3,2
CC(=O)Nc1ccc(C(=O)N2CCC(Oc3ccc(-c4ccc(C#N)cc4)cc3)CC2)cc1,3,0,-3,2
Cc1cccc(CN[C@H]2C[C@@H](C(=O)NCc3cccnc3)N(C/C=C/c3ccccc3)C2)c1,0,0,5,4
COc1ccc(CN(Cc2cc3cc(C)ccc3n3nnnc23)C(=O)c2ccco2)cc1,0,0,4,-10
COCCNC(=S)N(C)c1ccc(O)cc1,2,0,-7,-2
COc1ccc(Nc2cc(C)c3cc(N)ccc3n2)cc1,-2,0,8,0
N#Cc1cc2cc3c(cc2nc1SCC(=O)NCc1ccc2c(c1)OCO2)OCCO3,0,0,18,50*
O=C(Oc1ccc2cc(Br)ccc2c1)N1CCCC1,-1,0,7,-40
C/C(=N\Nc1nc2ccccc2s1)c1ccc(F)cc1,1,0,2,34*
COc1ccccc1NS(=O)(=O)c1cc([N+](=O)[O-])ccc1N/N=C/C1CC=CCC1 (centres undefined),0,0,10,8
O=C(COC(=O)c1ccccc1O)c1ccc(Br)cc1,-2,0,18,-22
CCSc1ncc(Cl)c(C(=O)Nc2ccc([N+](=O)[O-])cc2Cl)n1,-1,1,7,6
CCOC(=O)c1[nH]c2c(c1C)C(=O)CC(c1ccco1)C2 (centres undefined),2,0,21,58*
Nc1c(C(=O)Nc2ccc(Oc3ccccc3)cc2)nnn1Cc1ccccc1,2,0,-7,-12
Cc1ccc(NC(=O)c2c(O)c3c([nH]c2=O)CCCC3)cc1,-1,0,2,2
O=C(COc1ccc(Br)cc1Br)Nc1ncn[nH]1,1,0,9,44*
O=S(=O)(O)CCc1cc[n+](CC(O)CCl)cc1 (centres undefined),-1,2.4*,4,17
COc1ccc(C(CC(=O)NCc2ccc3c(c2)OCO3)NS(=O)(=O)c2ccc(C)cc2)cc1 (centres undefined),0,0,11,-1
O=c1c2ccccc2c(/C=N/C2=NCCS2)c(O)n1-c1ccccc1C(F)(F)F,-1,0,17,-1
Cc1ccc(-c2nc3ccc(C(F)(F)F)cc3nc2-c2ccc(C)cc2)cc1,0,0,5,11
SMILES,GPR151 activ,FBW7 activator,MITF primary,TEAD-YAP block
Cc1cc(C)c2c(c1)NC(c1ccc(Cl)cc1Cl)C1CC=CC21 (centres undefined),-2,0,10,-5
CN1CCN(Cc2cc(COCc3ccccc3)c3cccnc3c2O)CC1,-1,-1,101*,74*
COc1cc2ccccc2cc1C(=O)N/N=C/c1cccs1,0,0,-9,50*
CC(C)(C)P(=NC(=S)NCCCO)(N1CCCCCC1)N1CCCCCC1,1,0,16,73*
Cn1nnc2cc(NC(=O)Nc3ccccc3F)ccc21,-3,0,2,11
CCOC(=O)N1CCN(S(=O)(=O)c2ccc(C(=O)Nc3ccc(C(C)=O)cc3)cc2)CC1,1,0,-4,-11
COC(=O)c1[nH]c2c(c1C)C(=O)CC(c1cc(OC)ccc1OC)C2 (centres undefined),0,0,-5,46*
O=C(Oc1cccc(NC(=O)c2ccccc2Cl)c1)c1ccc2c(c1)OCO2,2,0,-9,60*
CCN1/C(=C/c2ccc3ccc(C)cc3[n+]2CC)Sc2cc(OC)ccc21,3,0,33,87*
COc1ccc2[nH]c(C)c(CN(C)C)c(=O)c2c1,0,0,-3,15
c1ccc(-c2ccc(-c3nc4ccccc4s3)cc2)cc1,0,0,-11,92*
CC12COC3(C(=O)Nc4nc5ccccc5s4)CC1CCC32C (centres undefined),0,0,-3,67*
CN1CCN(c2ncn(-c3ccc(Nc4ncc(F)c(-c5cc(F)cc(N6CCOCC6)c5)n4)cc3)n2)CC1,1,0,0,77*
CCCNC(=O)c1cc(-c2cccc(O)c2)on1,-1,0,11,53*
O=C(NCCc1ccccc1)C(=O)N/N=C/c1ccccc1,1,0,-7,2
Cc1cccc(OS(=O)(=O)c2cn(C)c(=O)n(C)c2=O)c1,-1,3.6*,3,-1
O=c1[nH]c2c([N+](=O)[O-])cccc2c2ccccc12,1,0,8,13
CCOc1cc(C#N)c(NC(=O)c2cccs2)cc1OCC,-1,0,2,48*
CN(CC(=O)Nc1cccc(F)c1)CC(=O)Nc1ccc2c(c1)OC(F)(F)O2,-2,1,-7,14
c1csc(CCN2CCC(c3nc(-c4ccsc4)no3)CC2)c1,1,0,11,0
COc1ccc(NC(=O)CSc2nnc(C(C)C)c3cnn(-c4ccccc4)c23)c(OC)c1,0,0,0,14
Cc1nc2ncnn2c(NCCc2ccccc2)c1C,-1,1,17,42*
CCc1ccc(NC(=O)CN(c2ccc(C)cc2)S(=O)(=O)c2c(C)n[nH]c2C)cc1,0,1,9,5
CCN1CCCC1CNC(=O)c1cc(COc2ccc(C(C)=O)cc2)on1 (centres undefined),1,0,-10,9
O=C(Nc1ccc(NC(=O)c2cccs2)cc1)c1cc2ccccc2o1,1,0,3,2
O=C(NC1CCCC1)c1cc(-c2ccc(O)cc2)on1,0,0,1,40*
COc1cc(Br)cc(/C=N/NC(=O)c2ccccc2O)c1O,-1,0,36,72*
COc1ccc(-c2cc(C(F)(F)F)n3nc(C(=O)NCc4ccc5c(c4)OCO5)cc3n2)cc1,0,0,15,7
CN(CC(=O)O)C(=O)Nc1ccc(Cl)cc1Cl,-1,1,7,2
